Data reported in PubChem BioAssay AID1347076 (National Center for Advancing Translational Sciences (NCATS), 2019).
The campaign covered roughly 400,000 compounds. About 13,000 (3.2%) were called active. Not shown: some 18% with an inconclusive outcome. Only a selection was taken, and actives are over-represented in it overall. Values without a mark were called inactive. The call rests on the fitted dose curve; in most records, active means well fitted cell-killing curve with a large enough effect; inconclusive means small, poorly fitted or top-dose-only effect, or effect the other way; inactive means flat fitted curve, though single readings scatter.

Assay: qHTS assay for MDR1-selective chemotherapeutics: Primary screen using the drug-selected MDR subline cells KB-V1; further: nearly all actives have a fitted effect of over 60% in size
Details: KB-V1 MDR cells viability, CellTiter-Glo, 72 h; series mostly up to 46.1 µM; activity change, negative = cytotoxicity: at the top concentration
Procedure, shortened: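 KB-V1 MDR subline cells in DMEM (phenol-red free, 10% FBS) exposed to compounds in qHTS concentration series for 72 h at 37 degrees C. Viability read by CellTiter-Glo luminescence; concentration-effect curves fitted after normalization and correction.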
On the % scale 0 is the no-effect control and ±100 the full control effect; potency means the concentration at half of the fitted maximal effect.

In order of falling “activity change, negative = cytotoxicity” value:
1. O=C(NCCN1CCOCC1)c1ccc2c(c1)N(Cc1cccc(Cl)c1)C(=O)c1ccccc1S2(=O)=O  29.9%
2. Cc1nn2c(=O)cc(COC(=O)CNC(=O)c3ccc(F)cc3)nc2s1  28.8%
3. CN1OC[C@@H]2CN(C(=O)c3cccc4ccccc34)[C@H](c3ccc(N4CCCCC4)cc3)C[C@@H]21  22.9%
4. CCc1ccc2oc(-c3ccc(C)c(NC(=O)/C=C/c4ccco4)c3)nc2c1  22.1%
5. OC[C@@H]1CN(C2CCCC2)C[C@H](n2cnc3c(NC4CCC4)ncnc32)O1  19.1%
6. NS(=O)(=O)c1ccc(NC(=O)C(=O)Nc2ccc3nc4n(c(=O)c3c2)CCCCC4)cc1  17.5%
7. CCOc1cccc2c1N[C@@H](c1ccc(C(=O)O)cc1)[C@H]1CC=C[C@@H]21  17.3%
8. CCCCN(CCCNC(=O)c1cc(Nc2ccccc2OC)nc2ccccc12)c1ccccc1  14.8%
9. O=C(Nc1cccc(OCC(=O)N2CCOCC2)c1)C1CCCCC1  14.1%
10. COc1ccc(CNC(=O)c2c(C)cc(=O)oc2C)cc1OC  13.8%
11. CCCCOc1ccc(CNC(=O)c2ccc3c(c2)N(C)C(=O)C2CCCCN32)cc1 (stereo not drawn)  11.8%
12. CCOC(=O)CSC1=Nc2ccccc2C2=NC(CCC(=O)NCc3ccc(F)cc3)C(=O)N12 (stereo not drawn)  8.51%
13. CNc1cncc(-c2cccc(C(=O)N3CCOCC3)c2)n1  4.04%
14. CCNC(=O)C1CCCN(C(=O)c2ccc(OC)cc2OC)CC1 (stereo not drawn)  2.93%
15. CC(C)CNC(=O)C1(C)CCCN1C(=O)CSc1ccccc1 (stereo not drawn)  2.38%
16. Cc1cccc(NC(=O)CSc2nc3c(oc4ccccc43)c(=O)n2-c2ccc(F)cc2)c1  2.03%
17. O=C(/C=C\c1ccc2c(c1)OCO2)NC1(C(=O)Nc2ccc3c(c2)OCCO3)CCCCC1  0.694%
18. Cc1cc(C)c2cc(C#N)c(N3CCNCC3)nc2c1  0.402%
19. CCOc1cc(C2C(C(=O)OC)=C(C)NC3=C2C(=O)c2ccccc23)ccc1O (stereo not drawn)  0.212%
20. Cc1ccc2nc(NCCCNC(=O)c3cnccn3)c(C#N)cc2c1  0.0278%
21. COc1ccc(-n2c(SCC(N)=O)nc3c(oc4ccccc43)c2=O)cc1  0%
22. CCC(C)NC(=O)c1ccccc1NC(=O)c1ccccc1N(C)S(C)(=O)=O (stereo not drawn)  0%
23. COc1ccc(NC(=O)CNC(=O)Cc2ccccc2)cc1OC  0%
24. CCC(=O)N1c2ccccc2CC1C(=O)N1CCN(c2ccccc2F)CC1 (stereo not drawn)  -0.299%
25. CC(C)NC(=O)C1(C)CCCCCN1C(=O)c1ccc(-c2ccccc2)cc1 (stereo not drawn)  -1.14%
26. Cc1sc2ncnc(SCC(=O)NC3CCS(=O)(=O)C3)c2c1C (stereo not drawn)  -1.3%
27. CCc1nc2c(OCCOc3ccccc3)cccn2c1N(C)C(=O)c1ccccc1F  -2.19%
28. CCCCCn1c(=O)[nH]c2cc(C(=O)Nc3ccc(F)cc3)ccc2c1=O  -4.83%
29. CCc1ccccc1N1CN(Cc2ccco2)CNC1=S  -5.41%
30. CS(=O)(=O)Nc1ccc(C2=NN(S(C)(=O)=O)C(c3cccs3)C2)cc1 (stereo not drawn)  -6.25%
31. Cc1ccc(-c2nc3cccc(C)n3c2Nc2ccc3c(c2)OCCO3)cc1  -6.68%
32. CCN(CC)C(=O)CSc1nnc(CNc2ccc(F)cc2)n1Cc1ccco1  -7.12%
33. COCCn1c(SCC(=O)c2cc(C)ccc2C)nc2cc(C(=O)NC3CCCC3)ccc2c1=O  -7.24%
34. CCCNS(=O)(=O)c1ccc(CCC(=O)N2CCCC2)cc1  -7.52%
35. CN(C)Cc1cn(-c2ccccc2)nc1-c1ccccc1  -7.78%
36. CCNS(=O)(=O)c1ccc(CCC(=O)N2CCN(c3ccc(OC)cc3)CC2)cc1  -7.91%
37. COc1cccc(/C=C/C(=O)Nc2ccc3c(c2)OCCO3)c1  -8.07%
38. CN(c1ccccc1)S(=O)(=O)c1ccc(C(=O)NCc2cccnc2)cc1  -8.64%
39. O=C1CC2(CCN(C(=O)COc3ccc(F)cc3)CC2)Oc2ccccc21  -11.3%
40. O=C1C(Sc2cccc(F)c2)=C[C@@]2(O)CC[C@@H](O)[C@]1(Sc1cccc(F)c1)[C@H]2O  -13.7%
41. O=C(c1ccccc1)N1CCN(c2cc(-c3ccccc3)nc3cc(-c4cccc(Cl)c4)nn23)CC1  -14.3%
42. COc1cccc(C(O)c2ncc(-c3ccc4ccccc4c3)[nH]2)c1 (stereo not drawn)  -14.9%
43. COC(=O)C[C@H]1C=C[C@H](NC(=O)c2ccc(F)cc2)[C@@H](CO)O1  -15%
44. CCOC(=O)c1c(NC(=O)CSc2nccc(=O)[nH]2)sc(C)c1C  -16.2%
45. Cc1ccc(S(=O)(=O)/N=C2\C=C(NS(=O)(=O)c3ccc(C)cc3)C(=O)c3ccccc32)cc1  -17%
46. CCCCNC(=O)c1ccccc1NC(=O)C1=C(C)OCCS1  -18.7%
47. COc1ccc(CNC(=O)c2ccc(Br)s2)cc1OC  -18.8%
48. CCN(CC)CCN(C(=O)c1ccc2c(c1)CCCC2)c1nc2c(OC)cccc2s1  -19.3%
49. CCCOc1ccc(F)cc1-c1cc(C(=O)Nc2ccc(F)cc2)[nH]n1  -21.7%
50. COc1ccc(CCNC(=O)Cc2ccc(C)cc2)cc1OC  -23.9%

With `COc1ccc(/C=C/C(=O)Nc2ccc3c(c2)OCCO3)cc1OC` the Potency was 20.6 µM (active).
With `CCC(C)(C)n1nnnc1CN1CCN(c2nc3ccc(C)cc3cc2C#N)CC1` the Potency was 23.1 µM (active).
In the case of `CNc1cncc(-c2ccc(NS(C)(=O)=O)cc2)n1`, the Potency is reported as 5.17 µM (active).
With `COC(=O)c1c(-c2cccs2)csc1NC(=O)CSc1ncnc2sc(C)c(C)c12` the Potency was 18.4 µM (active).
In the case of `O=C1CC2(CCCCC2)Oc2ccc(OCC(=O)N3CCOCC3)cc21`, the Potency is reported as 11.6 µM (active).
In the case of `CN(C)C(=S)N=c1ssc(=S)n1Cc1ccco1`, the Potency is reported as 4.11 µM (active).
In the case of `CN1CCN(C2Cc3ccc(Cl)cc3Sc3ccc(F)cc32)CC1` (stereo not drawn), the Potency is reported as 16.4 µM (active).
In the case of `Cc1ccc(C)c(NC(=O)CSc2nc3c(oc4ccccc43)c(=O)n2-c2ccccc2)c1`, the Potency is reported as 7.31 µM (active).
In the case of `Cc1c(C)c(C)c2[nH]c(=S)[nH]c2c1C`, the Potency is reported as 3.66 µM (active).
For `CCCCNC(=O)c1ccccc1NC(=O)c1ccccc1N(C)S(C)(=O)=O`, the Potency was 23.1 µM (active).
In the case of `COc1ccc(CNC(=O)c2ccc(-c3cccnc3)c3ccoc23)cc1OC`, the Potency is reported as 18.4 µM (active).
For `COc1ccc(CNC(=O)Cc2ccc(-c3ccccc3)cc2)cc1OC`, the Potency was 7.31 µM (active).
For `CCNS(=O)(=O)c1ccc(CCC(=O)N2CCN(c3cc(Cl)ccc3C)CC2)cc1`, the Potency was 14.6 µM (active).
